Measured values reported in PubChem BioAssay.
Activity calls are given as the source filed them.

What was measured:
[1] = small molecules captured by biotinylated probe aFSTL3 – biochemical, small-molecule microarray, fluorescence 635/667, stem cell growth factor project, primary screen (AID 1064); details: higher = more signal;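 further: measures binding of the biotinylated anti-FSTL3 antibody to printed compounds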
[2] = binders from COS7 lysate, DM2A8 probe, primary screen, torsin A project, cell lysate, small-molecule microarray, fluorescence 635/667 (AID 1065); details: higher = more signal, COS7 lysate expressing mutant human TOR1A
[3] = small molecules captured by biotinylated probe aFGF2 – biochemical, small-molecule microarray, fluorescence 635/667, stem cell growth factor project, primary screen (AID 1067); details: higher = more signal;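 further: measures binding of biotinylated aFGF2 protein to printed compounds on slides; z-score merges feature fluorescence and signal-to-noise across triplicate slides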
[4] = small molecules captured by biotinylated probe aFGF10 – biochemical, small-molecule microarray, fluorescence 635/667, stem cell growth factor project, primary screen (AID 1071); details: higher = more signal;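 further: score merges 667 nm spot intensity and signal to noise from triplicate slides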
[5] = target: Neurogenic locus notch homolog protein 2 (Homo sapiens) (UniProt Q04721); assay: small molecules binding Notch2 protein – biochemical, small-molecule microarray, 635 nm fluorescence, stem cell growth factors, primary screen (AID 1073); details: higher = more signal
[6] = target: Pro-neuregulin-1, membrane-bound isoform (Homo sapiens) (UniProt Q02297); assay: small molecules binding neuregulin-1 protein – biochemical, small-molecule microarray, fluorescence 635/667, psychiatric disease protein project, primary screen (AID 1075); details: NRG1 binding, 635 nm fluorescence, higher = more signal;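 further: score combines 667 nm spot fluorescence with signal to noise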
[7] = tested on: Neuregulin-1 EGF-like domain; assay: small molecules binding NRG1 EGF domain – biochemical, small-molecule microarray, 635 nm fluorescence, primary screen (AID 1081); details: higher = more signal;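 further: binding of the protein to compounds printed on small-molecule microarray slides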
[8] = FRG1 expression reporter modulators in myotubes – cell-based, C2C12 myotubes, firefly/Renilla luciferase, luminescence, FRG1 inhibition for FSHD, primary screen (AID 1084); details: FRG1 promoter luciferase, higher = more signal, called active from +8 up or from −8 down
[9] = small molecules captured by biotinylated probe aFST – biochemical, small-molecule microarray, fluorescence 635/667, stem cell growth factor project, primary screen (AID 1086); details: higher = more signal;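 further: score merges 667 nm fluorescence with signal-to-noise of each printed compound spot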
[10] = binders of probe aHhip on microarray, primary screen, stem cell growth factor project, biochemical, small-molecule microarray, fluorescence 635/667 (AID 1087); details: higher = more signal;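 further: score merges spot fluorescence at 667nm with spot signal to noise ratio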
[11] = tested on: PRMT1 (protein arginine N-methyltransferase 1); assay: small molecules binding arginine methyltransferase PRMT1 – biochemical, small-molecule microarray, 635 nm fluorescence, primary screen (AID 1088); details: higher = more signal;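 further: binding of Prmt1 protein to compounds spotted on small-molecule microarray slides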
[12] = growth effects on S. cerevisiae YJM789 – YJM789 clinical isolate, OD600, 24 h, basal, primary screen (AID 1089); details: higher = more signal, called active from +8 up or from −8 down;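 further: growth of clinical yeast isolate S. cerevisiae YJM 789 seeded 1000 cells per well; test concentration not given here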
[13] = S. pombe growth modifiers, basal conditions – strain 972, OD600, 24 h, no modulator, primary screen (AID 1090);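 further: basal condition with compound alone and no growth modifier present; test concentration not given here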; details: S. pombe 972 growth, higher = more signal, called active from +8 up or from −8 down
[14] = budding yeast growth modifiers under rapamycin – strain BY4716, OD600, 96 h, primary screen (AID 1091); further: test concentration not given here; details: S. cerevisiae BY4716 + rapamycin, higher = more signal, called active from +8 up or from −8 down
[15] = target: Torsin-1A-interacting protein 2 (Homo sapiens) (UniProt Q8NFQ8); assay: small molecules binding lysate-expressed LULL1 – cell lysate, human LULL1 lysate, 635/667 nm fluorescence, primary screen (AID 1092); details: small-molecule microarray, hLULL1 lysate binding, 635 nm fluorescence; higher = more signal;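 further: probe is lysate of COS7 cells overexpressing human LULL1; score merges per-feature 667 nm fluorescence with signal-to-noise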
[16] = optical density change of DRC41 E. coli – strain DRC41, OD650, 24 h, E. coli filamentation project, primary screen (AID 1093);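 further: MC1000 strain lacking acrAB efflux and sulA so SOS filamentation is blocked; test concentration not given here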; details: E. coli DRC41 growth, higher = more signal, called active from +8 up or from −8 down
[17] = probe aLefty2 binding to arrayed compounds – biochemical, biotinylated probe, 635/667 nm fluorescence, primary screen (AID 1094); details: small-molecule microarray, higher = more signal;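 further: score merges spot fluorescence near 667 nm with spot signal-to-noise ratio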
[18] = tested on: Noggin (protein binding on small-molecule microarray); assay: small molecules binding Noggin protein – biochemical, 635/667 nm fluorescence, primary screen (AID 1095); details: 635 nm fluorescence, higher = more signal;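 further: score merges 667 nm feature fluorescence with signal to noise over triplicate slides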
[19] = target: Neurogenic locus notch homolog protein 3 (Homo sapiens) (UniProt Q9UM47); assay: small molecules binding NOTCH3 protein – biochemical, 635/667 nm fluorescence, primary screen (AID 1096); details: small-molecule microarray, 635 nm fluorescence, higher = more signal
[20] = probe aEGFR binding to arrayed compounds – biochemical, biotinylated probe, 635/667 nm fluorescence, primary screen (AID 1097); details: small-molecule microarray, higher = more signal;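 further: probe is a biotinylated anti-EGFR antibody binding compounds printed on slides; score combines fluorescence near 667 nm and signal to noise of each spot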

Sequence of Neurogenic locus notch homolog protein 2 (Homo sapiens) (Q04721 whole entry, looked up, canonical isoform): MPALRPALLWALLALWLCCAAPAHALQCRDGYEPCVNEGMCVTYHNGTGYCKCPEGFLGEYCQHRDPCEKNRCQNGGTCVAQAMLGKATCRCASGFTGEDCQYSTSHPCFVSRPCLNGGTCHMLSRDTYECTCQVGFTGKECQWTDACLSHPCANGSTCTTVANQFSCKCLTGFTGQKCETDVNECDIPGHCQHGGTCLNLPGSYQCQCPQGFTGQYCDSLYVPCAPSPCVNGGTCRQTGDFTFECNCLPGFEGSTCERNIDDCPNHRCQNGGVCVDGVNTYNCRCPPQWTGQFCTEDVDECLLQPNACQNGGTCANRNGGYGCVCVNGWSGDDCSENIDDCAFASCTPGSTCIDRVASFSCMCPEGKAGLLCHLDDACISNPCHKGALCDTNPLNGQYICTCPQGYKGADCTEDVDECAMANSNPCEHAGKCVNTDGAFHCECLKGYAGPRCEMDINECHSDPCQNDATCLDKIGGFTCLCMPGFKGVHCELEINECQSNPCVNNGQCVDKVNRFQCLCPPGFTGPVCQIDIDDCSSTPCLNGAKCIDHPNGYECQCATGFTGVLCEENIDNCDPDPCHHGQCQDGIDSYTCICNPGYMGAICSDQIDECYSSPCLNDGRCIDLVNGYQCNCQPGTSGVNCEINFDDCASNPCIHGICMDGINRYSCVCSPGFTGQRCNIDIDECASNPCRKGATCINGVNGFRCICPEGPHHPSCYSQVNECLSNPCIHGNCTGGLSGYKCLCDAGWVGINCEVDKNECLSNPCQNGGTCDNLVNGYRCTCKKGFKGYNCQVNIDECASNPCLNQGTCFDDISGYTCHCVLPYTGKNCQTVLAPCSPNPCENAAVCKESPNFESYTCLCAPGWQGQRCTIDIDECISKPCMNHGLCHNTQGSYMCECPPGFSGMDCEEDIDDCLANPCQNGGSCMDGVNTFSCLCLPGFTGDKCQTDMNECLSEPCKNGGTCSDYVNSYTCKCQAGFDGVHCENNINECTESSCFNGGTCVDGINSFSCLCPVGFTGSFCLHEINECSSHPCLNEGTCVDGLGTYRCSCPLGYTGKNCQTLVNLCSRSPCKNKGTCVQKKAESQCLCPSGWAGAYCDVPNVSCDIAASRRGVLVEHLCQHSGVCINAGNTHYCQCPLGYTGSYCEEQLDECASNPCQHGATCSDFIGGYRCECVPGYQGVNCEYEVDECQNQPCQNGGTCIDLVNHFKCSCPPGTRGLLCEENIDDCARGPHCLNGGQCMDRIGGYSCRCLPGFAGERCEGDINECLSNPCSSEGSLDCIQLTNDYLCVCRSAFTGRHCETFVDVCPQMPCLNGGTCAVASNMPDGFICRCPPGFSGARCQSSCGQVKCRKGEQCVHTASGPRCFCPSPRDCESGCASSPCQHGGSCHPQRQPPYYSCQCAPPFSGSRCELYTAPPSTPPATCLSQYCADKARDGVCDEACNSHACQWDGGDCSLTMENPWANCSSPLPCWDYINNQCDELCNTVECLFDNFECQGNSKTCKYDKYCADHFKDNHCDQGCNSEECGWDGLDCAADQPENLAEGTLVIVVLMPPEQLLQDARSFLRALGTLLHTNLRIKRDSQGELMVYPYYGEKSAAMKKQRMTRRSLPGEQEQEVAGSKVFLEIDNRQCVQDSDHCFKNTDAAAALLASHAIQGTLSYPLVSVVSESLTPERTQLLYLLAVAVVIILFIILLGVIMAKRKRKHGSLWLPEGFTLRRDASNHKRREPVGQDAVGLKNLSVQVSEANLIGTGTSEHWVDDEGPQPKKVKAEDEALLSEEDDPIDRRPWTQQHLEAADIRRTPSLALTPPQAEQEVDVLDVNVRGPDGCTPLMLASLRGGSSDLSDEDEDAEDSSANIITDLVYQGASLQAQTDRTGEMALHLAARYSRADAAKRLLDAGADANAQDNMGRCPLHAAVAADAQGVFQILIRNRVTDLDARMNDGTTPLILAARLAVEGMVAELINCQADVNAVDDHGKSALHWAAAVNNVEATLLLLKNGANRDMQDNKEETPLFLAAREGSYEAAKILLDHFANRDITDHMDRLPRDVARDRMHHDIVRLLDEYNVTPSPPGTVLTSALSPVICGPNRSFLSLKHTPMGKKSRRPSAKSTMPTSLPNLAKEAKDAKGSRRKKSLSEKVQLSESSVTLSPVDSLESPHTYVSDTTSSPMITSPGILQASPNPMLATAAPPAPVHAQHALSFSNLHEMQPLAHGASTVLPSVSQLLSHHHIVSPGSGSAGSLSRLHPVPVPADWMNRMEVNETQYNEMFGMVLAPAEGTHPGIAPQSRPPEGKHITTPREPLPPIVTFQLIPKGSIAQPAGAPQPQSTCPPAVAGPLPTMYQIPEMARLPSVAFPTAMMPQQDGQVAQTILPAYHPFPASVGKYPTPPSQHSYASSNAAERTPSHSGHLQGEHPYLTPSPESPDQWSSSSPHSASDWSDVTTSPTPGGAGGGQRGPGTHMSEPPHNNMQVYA
Sequence of Neurogenic locus notch homolog protein 3 (Homo sapiens) (Q9UM47 whole entry, looked up): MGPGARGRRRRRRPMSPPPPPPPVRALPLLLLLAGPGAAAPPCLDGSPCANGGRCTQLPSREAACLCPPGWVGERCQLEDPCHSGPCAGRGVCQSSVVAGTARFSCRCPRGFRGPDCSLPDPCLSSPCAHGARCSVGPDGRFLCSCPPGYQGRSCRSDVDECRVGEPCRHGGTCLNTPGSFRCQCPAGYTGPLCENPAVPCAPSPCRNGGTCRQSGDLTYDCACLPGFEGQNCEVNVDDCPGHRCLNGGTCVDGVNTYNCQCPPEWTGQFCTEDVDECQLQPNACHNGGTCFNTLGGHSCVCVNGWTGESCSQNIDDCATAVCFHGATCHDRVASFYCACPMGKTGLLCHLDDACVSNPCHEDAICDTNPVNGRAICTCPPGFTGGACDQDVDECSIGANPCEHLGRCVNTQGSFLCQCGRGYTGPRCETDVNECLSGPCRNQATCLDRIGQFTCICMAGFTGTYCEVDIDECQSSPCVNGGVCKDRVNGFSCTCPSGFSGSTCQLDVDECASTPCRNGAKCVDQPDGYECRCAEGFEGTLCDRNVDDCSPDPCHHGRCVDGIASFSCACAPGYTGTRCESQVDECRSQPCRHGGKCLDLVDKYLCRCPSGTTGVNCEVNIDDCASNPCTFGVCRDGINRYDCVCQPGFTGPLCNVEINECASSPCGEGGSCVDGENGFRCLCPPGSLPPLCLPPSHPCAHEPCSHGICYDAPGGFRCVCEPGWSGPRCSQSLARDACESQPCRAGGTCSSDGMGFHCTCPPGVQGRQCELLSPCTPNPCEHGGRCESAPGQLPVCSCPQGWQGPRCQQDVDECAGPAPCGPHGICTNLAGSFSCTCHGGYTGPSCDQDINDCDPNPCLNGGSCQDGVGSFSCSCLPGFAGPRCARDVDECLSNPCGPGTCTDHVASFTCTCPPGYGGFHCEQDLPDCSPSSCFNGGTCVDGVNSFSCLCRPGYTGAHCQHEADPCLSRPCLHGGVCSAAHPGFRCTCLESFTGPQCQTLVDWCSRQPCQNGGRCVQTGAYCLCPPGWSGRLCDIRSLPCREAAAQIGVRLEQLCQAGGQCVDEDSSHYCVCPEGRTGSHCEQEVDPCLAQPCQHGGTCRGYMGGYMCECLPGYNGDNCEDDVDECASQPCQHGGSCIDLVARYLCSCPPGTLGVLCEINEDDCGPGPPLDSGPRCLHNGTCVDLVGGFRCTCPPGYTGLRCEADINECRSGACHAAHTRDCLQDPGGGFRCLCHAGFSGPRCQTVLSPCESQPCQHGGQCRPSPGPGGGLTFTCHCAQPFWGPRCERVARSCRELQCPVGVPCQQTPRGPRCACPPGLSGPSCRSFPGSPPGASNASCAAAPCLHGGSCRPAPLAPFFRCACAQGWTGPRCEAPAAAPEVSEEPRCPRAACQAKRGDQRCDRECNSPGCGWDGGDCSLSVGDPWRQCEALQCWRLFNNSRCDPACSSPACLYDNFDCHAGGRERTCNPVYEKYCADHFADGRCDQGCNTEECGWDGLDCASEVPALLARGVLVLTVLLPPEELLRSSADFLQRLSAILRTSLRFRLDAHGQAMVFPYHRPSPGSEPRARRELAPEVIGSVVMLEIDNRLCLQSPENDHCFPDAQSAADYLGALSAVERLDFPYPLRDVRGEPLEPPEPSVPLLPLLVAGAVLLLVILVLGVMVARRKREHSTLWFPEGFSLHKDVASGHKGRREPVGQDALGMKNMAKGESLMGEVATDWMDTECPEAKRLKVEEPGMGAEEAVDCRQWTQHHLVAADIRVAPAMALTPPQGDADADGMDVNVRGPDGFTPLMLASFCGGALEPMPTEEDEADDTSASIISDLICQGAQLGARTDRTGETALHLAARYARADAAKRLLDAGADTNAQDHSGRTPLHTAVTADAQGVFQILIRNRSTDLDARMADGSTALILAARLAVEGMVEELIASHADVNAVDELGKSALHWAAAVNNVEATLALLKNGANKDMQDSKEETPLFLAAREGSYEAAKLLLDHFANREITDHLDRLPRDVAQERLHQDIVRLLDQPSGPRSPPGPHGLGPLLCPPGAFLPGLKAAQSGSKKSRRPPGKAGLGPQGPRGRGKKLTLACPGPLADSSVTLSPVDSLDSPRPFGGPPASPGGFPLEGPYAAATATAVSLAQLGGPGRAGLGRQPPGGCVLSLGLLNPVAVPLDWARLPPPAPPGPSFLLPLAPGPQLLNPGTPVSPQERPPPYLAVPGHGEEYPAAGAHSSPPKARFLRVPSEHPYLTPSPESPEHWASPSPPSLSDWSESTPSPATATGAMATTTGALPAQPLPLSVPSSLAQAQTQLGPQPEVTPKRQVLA

SMILES | composite z-score [1] | composite z-score [2] | composite z-score [3] | composite z-score [4] | composite z-score [5] | composite z-score [6] | composite z-score [7] | z-score [8] | composite z-score [9] | composite z-score [10] | composite z-score [11] | z-score [12] | z-score [13] | z-score [14] | composite z-score [15] | z-score [16] | composite z-score [17] | composite z-score [18] | composite z-score [19] | composite z-score [20]
Cc1ccc(S(=O)(=O)N2CC(C(=O)O)=CCC2c2ccccc2)cc1 (stereo not given) | 0.578 | -0.0007 | -0.0128 | 0.118 | -0.0631 | -0.0288 | -0.11 | -1.03 (inactive) | -0.513 | -0.204 | 0.461 | -0.224 (inactive) | 1.29 (inactive) | -0.0893 (inactive) | 2.89 | -1.11 (inactive) | 0.431 | -1.22 | -0.231 | 0.254
C[n+]1ccc2ccc(O)cc2c1 | -0.201 | 1.46 | -0.081 | 0.0493 | 0.12 | 0.615 | 0.767 | 1.53 (inactive) | -0.173 | -0.0994 | 1.56 | 0.0119 (inactive) | -0.208 (inactive) | 2.96 (inactive) | 1.14 | -0.992 (inactive) | -0.0562 | 1.01 | 1.05 | -0.0453
O=S(=O)(NCCCO)c1ccc(Br)cc1 | -0.109 | 1.04 | -0.112 | 0.209 | 0.433 | 1.07 | 1.07 | -1.91 (inactive) | 0.14 | -0.226 | 0.607 | -1.72 (inactive) | -1.57 (inactive) | -0.531 (inactive) | 1.18 | 0.707 (inactive) | -0.18 | 0.355 | -0.271 | -0.0363
CO[C@H]1O[C@H](CO)[C@@H](OC(=O)Nc2ccc3c(c2)OCO3)[C@H](OC(=O)Nc2ccc3c(c2)OCO3)[C@H]1OC(=O)Nc1ccc2c(c1)OCO2 | 0.0472 | -0.235 | 0.0575 | 0.844 | 1.39 | 1.83 | 1.25 | 6.05 (inactive) | 0.634 | -0.0296 | 1.54 | 1.68 (inactive) | 0.861 (inactive) | 3.19 (inactive) | 3.5 | 0.922 (inactive) | 0.151 | 0.816 | 1.03 | -0.0455
COc1ccc([Si](C)(C)[C@@H]2[C@@H](CCO)O[C@]3(C(=O)N(Cc4ccccc4)c4ccc(N(C=O)c5ccccc5)cc43)[C@H]2C)cc1 | -0.106 | 0.255 | -0.133 | 0.465 | 0.154 | 0.359 | 0.979 | -2.04 (inactive) | -0.176 | -0.236 | 1.28 | 0.697 (inactive) | 1.56 (inactive) | 7.37 (inactive) | 1.33 | 0.329 (inactive) | -0.0479 | 0.0182 | 0.718 | -0.189
CC[C@@H]1C=C(C(=O)O)[C@H](c2ccc(C(C)C)cc2)N1S(=O)(=O)c1ccc(C)cc1 | 0.341 | 1.41 | 0.412 | 1.12 | 1.75 | 1.91 | 0.908 | -2.32 (inactive) | 1.64 | 0.0401 | 1.53 | -0.921 (inactive) | 0.242 (inactive) | -1.07 (inactive) | 3.03 | -0.29 (inactive) | 0.678 | -0.0177 | 1.03 | 0.516
CCOC(=O)C=Cc1cccc(OC)c1O | -0.0086 | 0.689 | -0.0894 | -0.572 | -1.37 | -0.196 | 0.189 | 6.99 (inactive) | -0.722 | -0.439 | 0.124 | -9.3 (active) | -7.21 (inactive) | -0.346 (inactive) | 0.0496 | -0.0998 (inactive) | -0.249 | -1.09 | -0.125 | -0.209
CCN(CC)c1ccc(N2CC=CC34O[C@@H]5/C=C\CCC(C)OC(=O)C5[C@H]3C(=O)N(CCCCCCO)[C@@H]4C2=O)cc1 (stereo not given in full) | 0.142 | 0.19 | -0.0766 | 0.69 | -0.498 | 0.374 | 1.4 | 0.316 (inactive) | -0.32 | 0.0373 | -0.661 | -0.13 (inactive) | -0.147 (inactive) | 0.252 (inactive) | 0.989 | 0.477 (inactive) | -0.204 | -0.668 | -0.318 | -0.21
O=C1O[C@@H](c2ccccc2)[C@@H](c2ccccc2)N2[C@@H](c3ccc(O)cc3)[C@]3(C(=O)Nc4ccc(C#CCCO)cc43)[C@@H](C(=O)N3CCCCCCC3)[C@H]12 | 2.71 | 1.72 | 0.442 | 0.888 | 0.347 | 1.62 | 1.25 | -1.61 (inactive) | 2.57 | 1.64 | 1.55 | 0.36 (inactive) | 0.67 (inactive) | 1.51 (inactive) | 3.5 | -0.306 (inactive) | 1.26 | 1.48 | 0.939 | 0.079
C=CCC(OC(C)=O)[C@@H]1[C@@H](N(Cc2ccc(-c3cccc(C(F)(F)F)c3)o2)C(=O)c2ccc(C)cc2)c2cc(OCCCO)ccc2N1C(=O)c1ccc2ccccc2n1 (stereo not given in full) | 0.172 | 0.0875 | -0.036 | 0.515 | 0.126 | 0.147 | 0.118 | -0.352 (inactive) | 0.361 | 0.0373 | -0.0077 | -0.269 (inactive) | -0.546 (inactive) | 0.28 (inactive) | 0.42 | 1.44 (inactive) | -0.0286 | 0.605 | 0.309 | -0.147
CCOC(=O)C1=CC[C@@H](c2cccc(Cl)c2)N(S(=O)(=O)c2ccc(C)cc2)[C@H]1c1ccc(C#N)cc1 | 0.128 | 0.0669 | 0.104 | 0.862 | 1.65 | 1.61 | 1.15 | -0.534 (inactive) | 0.751 | 0.0274 | 1.56 | 0.914 (inactive) | 1.99 (inactive) | 2.58 (inactive) | 3.18 | -1.2 (inactive) | -0.0018 | 0.156 | 1.05 | 0.191
O=C(NCC(O)CO)[C@@]1(Cc2ccccc2)COC(c2ccc(OCCCO)cc2)=N1 (stereo not given in full) | 0.213 | -0.0995 | -0.083 | 0.138 | -0.0908 | 0.736 | 0.698 | 0.518 (inactive) | 0.112 | -0.12 | -0.546 | 0.0965 (inactive) | -0.92 (inactive) | -0.639 (inactive) | 1.1 | 0.869 (inactive) | -0.0809 | -0.891 | -1.18 | 0.132
Cc1ccc(S[C@]2(C(=O)NCCN3CCOCC3)CC(=O)N(C3CCCCC3)[C@@H]2c2ccc(CO)cc2)cc1 | -0.0386 | -0.439 | -0.158 | 0.123 | 0.825 | 1 | 1.09 | 0.046 (inactive) | 0.283 | -0.0645 | 1.05 | -0.0801 (inactive) | -0.134 (inactive) | -0.942 (inactive) | 3.05 | -0.114 (inactive) | -0.072 | 0.218 | 0.404 | -0.111
